Tested on: PRMT1 (protein arginine N-methyltransferase 1)
Assay: PRMT1 binders on small-molecule microarrays, primary screen, biochemical, small-molecule microarray, 635 nm fluorescence (AID 1088);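 note: binding of Prmt1 protein to compounds spotted on small-molecule microarray slides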
Conditions: small-molecule microarray binding, higher = more signal

| SMILES | composite z-score |
| --- | --- |
| O=C1C2C=CC(C(O)c3ccc([N+](=O)[O-])cc3)N(Nc3ccccc3)C2C(=O)N1c1ccccc1 (centres undefined) | 0.44 |
| CC(=O)NCCCC[C@@H]1NC(=O)[C@H]2C[C@@H](C(=O)NCCCCCC[N+](C)(C)C)[C@@H](c3ccc(O)cc3)N2C1=O | 1.55 |
| CCCC[C@H]1OB(O)C[C@H]2C1=C(COC)C[C@H]1C(=O)C=CC(=O)[C@H]12 | 1.42 |
| C[C@@H](OCc1ccccc1)C1NC(=O)[C@@]23C(=O)N[C@@H](Cc4ccccc4)C2[C@H](C)[C@@]2(C)O[C@H]2C3/C=C/C/C=C\CNC(=O)[C@H](Cc2ccccc2)NC1=O (some centres undefined) | 0.448 |
| C=CCC(OC(C)=O)[C@@H]1[C@@H](N(Cc2ccc(-c3cccc(C(F)(F)F)c3)o2)C(=O)c2cccc3ccccc23)c2cc(OCCCO)ccc2N1C(=O)c1ccc2ccccc2c1 (some centres undefined) | -0.429 |
| COCCn1c(C(=O)N2CCCC2)cc2c1C[C@H]1CN(C(=O)c3ccccc3)[C@@](Cc3ccccc3)(C(=O)OC)[C@@H]21 | 1.28 |
| C=CC[C@@]12N=C(c3ccc(OCCCO)cc3)O[C@@H]1c1ccccc1N(Cc1ccccc1)C2=O | 1.54 |
| C[C@]1(C(=O)NCC(F)(F)F)c2ccccc2C(=O)N(Cc2ccc(OC(F)(F)F)cc2)[C@H]1c1ccc(CO)cc1 | 0.64 |
| O=C1N(CCS(=O)(=O)c2ccccc2)c2ccccc2[C@@H]2OC(c3ccc(OCCCO)cc3)=N[C@]12CCS(=O)(=O)c1ccccc1 | 1.54 |
| CN(C)CCCC[C@@H]1NC(=O)[C@@H]2C[C@H](C(=O)NCCCCCCNC(=O)CS)[C@H](c3cccc(OCCO)c3)N2C1=O | 1.39 |
| [N-]=[N+]=Nc1ccccc1[C@@H]1OC(c2ccc(OCCCO)cc2)=N[C@]1(Cc1ccccc1)C(N)=O | -0.0138 |
| C=CC[C@]1(C(=O)N(C)C)COC(c2ccc(OCCCO)cc2)=N1 | 1.36 |
| O=C1O[C@@H](c2ccccc2)[C@@H](c2ccccc2)N2[C@@H](c3ccc(O)cc3)[C@]3(C(=O)Nc4ccc(C#CC5=CCCCC5)cc43)[C@@H](C(=O)N3CCCCCCC3)[C@H]12 | 1.54 |
| CCCCC(=C=CC[C@@H](O)c1cccc(OCCO)c1)C[C@@H](O)COCc1ccccc1 | 0.554 |
| [N-]=[N+]=NCc1ccccc1C[C@]1(C(=O)O)COC(c2ccc(OCCCO)cc2)=N1 | -0.486 |
| COC(=O)[C@]1(CO)N=C(c2ccc(OCCCO)cc2)O[C@@H]1c1ccccc1CN=[N+]=[N-] | 0.575 |
| COc1ccc(NN2C(C(O)c3cc(C(F)(F)F)cc(C(F)(F)F)c3)C=CC3C(=O)N(C4CCCCC4)C(=O)C32)cc1 (centres undefined) | 1.28 |
| CN(C)CCCC[C@@H]1NC(=O)[C@H]2C[C@@H](C(=O)NCc3ccc(F)cc3)[C@@H](c3ccc(O)cc3)N2C1=O | 1.56 |
| CCCC=C(CCC)[C@@H](NC(=O)c1ccccc1)c1ccc(C(=O)OC)cc1 | 0.661 |
| C=CCC(OC(C)=O)[C@@H]1[C@@H](N(Cc2cccc3ccccc23)C(=O)c2cccc3ccccc23)c2cc(OCCCO)ccc2N1C(=O)Cc1ccc2ccccc2c1 (some centres undefined) | -0.254 |
| C=C(COC)/C(=C/C[C@@H](OC(C)=O)c1ccccc1OCCO)c1cc(C(=O)OC)ccc1OC | 1.37 |
| CO[C@H]1O[C@H](CO)[C@@H](OC(=O)Nc2ccc(C(F)(F)F)cc2)[C@H](OC(=O)Nc2ccccc2-c2ccccc2)[C@@H]1OC(=O)Nc1ccccc1-c1ccccc1 | 1.54 |
| CCOC(=O)C[C@H]1[C@H](OC(=O)c2ccc(-c3ccccc3)cc2)[C@@H](NC(=O)CC(C)C)c2cc(OCCCO)ccc2N1C(=O)Cc1ccc(OC)cc1 | 0.403 |
| CCOC(=O)C[C@H]1[C@H](OC(=O)c2cc3ccccc3oc2=O)[C@@H](NC(=O)C2CCCCC2)c2cc(OCCCO)ccc2N1C(=O)Cc1ccc(OC)cc1 | 0.466 |
| N#Cc1ccc(C(O)C2C=CC3C(=O)NC(=O)C3N2Nc2ccccn2)cc1 (centres undefined) | 0.312 |
| O=C1C2C=CC(C(O)c3cccs3)N(Nc3ccccc3)C2C(=O)N1c1ccccc1 (centres undefined) | -0.435 |
| COC(=O)[C@@]1(Cc2ccc(OC)cc2)[C@H]2c3cc(C(=O)N4CCCC4)n(CCc4ccc(OC)c(Br)c4)c3C[C@H]2CN1C(=O)c1ccccc1 | -1.11 |
| CO[C@H]1O[C@H](CO)[C@@H](OC(=O)Nc2ccc(C(F)(F)F)cc2)[C@H](OC(=O)Nc2ccccc2-c2ccccc2)[C@H]1OC(=O)Nc1ccccc1-c1ccccc1 | 1.54 |
| CCOC(=O)C1=C(C(=O)OCC)N(S(=O)(=O)CC[Si](C)(C)C)[C@H](c2ccccc2)CC1 | 1.03 |
